# Bioassay records from PubChem BioAssay.
# KB-3-1 tox – qHTS assay for MDR1-selective chemotherapeutics: Primary screen using the parental adenocarcinoma cell KB-3-1; KB-3-1 viability, CellTiter-Glo ATP luminescence, 72 h; AID 1347075, 2019; 400,000 compounds, 1.4% hits; Potency, µM (highest dose often 46.1 µM), usual class: cytotoxic; further: on the % scale 0 is the no-effect control and ±100 the full control effect; nearly all actives have a fitted effect of over 60% in size
#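 Here the drug-naive KB-3-1 line serves as comparator for MDR sub-line selectivity; cells received compound titrations, 72 h at 37 °C, then CellTiter-Glo readout.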
# KB-V1 cytotox – qHTS assay for MDR1-selective chemotherapeutics: Primary screen using the drug-selected MDR subline cells KB-V1 | KB-V1 MDR cells viability, CellTiter-Glo, 72 h | Potency, µM (highest dose often 46.1 µM), usual class: cytotoxic | 400,000 compounds, 3.4% hits | AID 1347076, 2019; further: on the % scale 0 is the no-effect control and ±100 the full control effect; nearly all actives have a fitted effect of over 60% in size
#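 Cytotoxicity via CellTiter-Glo luminescence after 72 h compound exposure at 37 degrees C. Cells: drug-selected KB-V1 line, DMEM phenol-red free plus 10% FBS. Compounds tested at multiple concentrations; normalized data fitted to concentration-effect curves.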
# RGS4 inhibitor – Inhibitors of Regulator of G Protein Signaling (RGS) 4: qHTS; Regulator of G-protein signaling 4 (Homo sapiens), P49798; Transcreener GDP fluorescence polarization, RGS4-accelerated GTP hydrolysis; Potency, µM (doses to about 114 µM), for inactives: at the highest dose activity change, negative = inhibition, most hits filed as inhibitors; 390,000 compounds, 0.039% hits; AID 504845, 2011; further: on the % scale 0 is the no-effect control and ±100 the full control effect; nearly all actives have a fitted effect of over 75% in size
# Target sequence (P49798 whole entry, looked up): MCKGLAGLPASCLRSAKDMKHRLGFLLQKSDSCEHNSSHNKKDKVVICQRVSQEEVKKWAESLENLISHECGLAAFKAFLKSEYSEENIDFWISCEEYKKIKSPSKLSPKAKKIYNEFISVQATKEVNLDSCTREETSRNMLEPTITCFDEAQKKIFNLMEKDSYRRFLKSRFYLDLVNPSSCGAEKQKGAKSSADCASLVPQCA
#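 MLSMR compounds (23 nl, pin-transferred) preincubated 10 min at room temperature with a 500nM (2x) first reagent, then RGS4 at 900nM (2x) plus Transcreener GDP mix added; fluorescence polarization (620/688 nm) read before and after 90 min at 30 °C.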
# SW480 rereplic – A quantitative high throughput screen for small molecules that induce DNA re-replication in SW480 colon adenocarcinoma cells | SW480 DNA re-replication, Hoechst DNA content imaging, 48 h | Potency, µM (series often up to 46.1 µM), for the others: at the top dose re-replication activation, actives largely listed as activators | 340,000 compounds, 1.8% hits | AID 624297, 2012; further: % of control where 0% means no effect; nearly all actives have a fitted effect of over 55% in size
#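 SW480 cells exposed to compounds for 48 hr at 37 C, 5% CO2, then Hoechst-stained 40 min. Nuclear DNA content imaged by fluorescence scanning (405 nm excitation, 500-530 nm emission); re-replication scored as increased high-intensity nuclei.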
# MCF10A rerep – A quantitative high throughput screen for small molecules that induce DNA re-replication in MCF 10a normal breast cells; Potency, µM (top dose mostly 46.1 µM), for the others: top-dose activity, positive = re-replication, hits mostly activators; MCF 10A DNA re-replication, Hoechst nuclear intensity, 48 h; 350,000 compounds, 2.9% hits; AID 624296, 2012; further: % of control where 0% means no effect; nearly all actives have a fitted effect of over 50% in size
# TSG101-PTAP inh – qHTS Assay for Iinhibitors of HIV-1 Budding by Blocking the Interaction of PTAP/TSG101; Tumor susceptibility gene 101 protein (Homo sapiens), Q99816; Fluorescence polarization, FITC-PTAP peptide / Tsg101 binding; Potency, µM (doses to about 115 µM), for the others: top-dose activity change, negative = inhibition, actives largely listed as inhibitors; 340,000 tested, under 10 active; AID 493005, 2010; active means well fitted inhibition curve with a large enough effect in the main read-out, with a control signal flat, not every such curve was filed as active; inconclusive means small, poorly fitted or top-dose-only effect, or effect the other way, or a change in a side signal; inactive means no such curve, though single readings can be large or run the other way; further: % of control where 0% means no effect
# Target sequence (Q99816 whole entry, looked up): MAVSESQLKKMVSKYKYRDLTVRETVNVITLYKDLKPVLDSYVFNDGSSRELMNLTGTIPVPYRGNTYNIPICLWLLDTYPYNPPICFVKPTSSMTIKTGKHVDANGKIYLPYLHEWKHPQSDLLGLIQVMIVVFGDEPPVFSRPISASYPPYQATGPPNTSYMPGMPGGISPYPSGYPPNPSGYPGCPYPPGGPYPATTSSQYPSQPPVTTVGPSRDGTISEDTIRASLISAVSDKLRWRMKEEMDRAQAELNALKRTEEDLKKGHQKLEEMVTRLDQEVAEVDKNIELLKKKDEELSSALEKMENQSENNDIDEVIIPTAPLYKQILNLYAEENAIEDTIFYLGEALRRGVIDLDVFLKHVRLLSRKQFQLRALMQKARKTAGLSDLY
#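 Steps: Tsg101 binding domain dispensed (10 uM final), compounds pinned in DMSO, FITC-labeled PTAP-motif peptide added (50 nM final); after 20 min binding at room temperature, polarization measured.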
# The depositor's hits bear a star; i = inactive; ? = inconclusive; . = no result given; [ ] = dose if it differs, or a comment. Sampled rows, rich in hits. Any-hit rate of the full collection: about 6.6%. Unless noted, the call rests on the fitted dose curve; in most records, active means well fitted curve in the direction sought with a large enough effect; inconclusive means small, poorly fitted or top-dose-only effect, or another doubt; inactive means no such curve, though single readings can be large; an effect the other way counts as inactive or inconclusive. Potency means the concentration at half of the fitted maximal effect.
SMILES,KB-3-1 tox,KB-V1 cytotox,RGS4 inhibitor,SW480 rereplic,MCF10A rerep,TSG101-PTAP inh
CCOC(=O)[C@]12Cc3cc4c(cc3[C@H]1N(Cc1ccccc1)C(=O)c1ccccc12)OCO4,?,?,8.4%,-4.6%[9.22 µM],-35.7%,0.5%
COC(=O)C1=C(c2ccc(F)cc2OCc2ccccc2)C[C@@H]2CC[C@H]1N2C(=O)NCc1ccc(F)cc1,?,i,4.3%,0.517µM*,?,-6.0%
CCOC(=O)[C@]12Cc3c(cc(OC)c(OC)c3OC)[C@H]1N(C1CCCCC1)C(=O)c1ccccc12,3.26µM*,?,.,.,.,.
CCCCN1CCS(=O)(=O)N(Cc2ccccc2Br)CC(C(=O)OC)C1 (configuration not stated),?,?,-10.1%,?,?,-7.8%
FC(F)OC(F)(F)C(F)Cl (configuration not stated),.,.,.,-6.1%,4.0%,.
C=CCN1C(=O)NC(=O)/C(=C/c2ccc(OC)c(CSc3ccccn3)c2)C1=O,i,i,?,0.6%,10.4%,-5.7%
COCC(=O)N(c1c(C)cccc1C)C(C)C(=O)OC (configuration not stated),.,.,.,1.9%,0.0%,.
COC(=O)C1=C(c2cc3ccccc3o2)C[C@@H]2CC[C@H]1N2C(=O)N1CCOCC1,5.8µM*,23.1µM*,10.8%,?,?,-4.1%
COC(=O)C1=C(c2ccc(F)cc2OCc2ccccc2)C[C@@H]2CC[C@H]1N2C(=O)NCc1ccc(C)cc1,?,i,1.2%,?,-3.8%,-7.3%
CCOC(=O)[C@]12Cc3cc(OC)ccc3[C@H]1N(CC(=O)OC)C(=O)c1ccccc12,i,i,.,.,.,.
Cc1ccc(N2C(=O)NC(=O)/C(=C\C=C\c3ccco3)C2=O)cc1,?,i,?,?,7.31µM*,1.1%
CCOC(=O)[C@]12Cc3ccccc3[C@H]1N(C(C)C)C(=O)c1ccccc12,20.6µM*,i,.,.,.,.
CCCN1CCCC2Cc3nc(N)ncc3CC21 (configuration not stated),.,.,380.0%[56.9 µM],-2.3%,0.2%,.
CCN(CC)c1ccc(CNCCc2ccccc2F)cc1,?,20.6µM*,-12.5%,7.3%,?,-2.5%
COc1cc2c(cc1OC)C(C(=O)N(C)C1CCCCC1)C1CCCCN1C2=O (configuration not stated),i,?,-40.3%,-1.8%,?,2.3%
CCCCOP(=O)(OCCCC)C(Nc1ccc(C(=O)OCC)cc1)c1ccncc1 (configuration not stated),i,i,-14.1%[56.9 µM],13.2%,?,-3.3%
Cn1c(O)c(/C=N/Nc2ccccc2)c(=O)n(C)c1=O,i,i,-13.3%,-17.9%,6.51µM*,-7.0%
COc1ccc(-c2cc(-c3ccccc3)[n+](C)c(-c3ccccc3)c2)cc1,3.26µM*,i,6.7%,?,13.2%,-1.0%
C=C1[C@@H](C)[C@H]2[C@H](Cc3ccccc3)NC(=O)[C@]23OC(=O)/C=C/[C@H](O)CCC[C@@H](C)C/C=C/[C@H]3[C@@H]1O,i,?,-20.7%,5.8µM*,?,0.4%
CCCNC(=O)N1[C@H]2CC[C@@H]1C(C(=O)OC)=C(c1cc3ccccc3s1)C2,?,i,-7.5%,9.4%,-9.0%,3.4%
O=C1CC(N2CCC(n3c(=O)[nH]c4ccccc43)CC2)C(=O)N1c1ccc(F)cc1 (configuration not stated),i,i,0.0%[11.4 µM],-0.5%,1.9%,-6.4%
CCOC(=O)[C@]12Cc3cc(OC)ccc3[C@H]1N(CC(=O)OC)C(=O)c1cc(OC)ccc12,4.61µM*,?,.,.,.,.
CC(C)c1oc(=O)cc2c1[C@@H](O)[C@H]1OC(=O)[C@@]3(C)C[C@@H](O)[C@@H](O)[C@@]2(C)C13 (some centres not stated),8.2µM*,i,15.3%,?,5.17µM*,0.6%
COc1ccc2c(c1)C(NC(C)=O)CCc1cc(OC)c(OC)c(OC)c1-2 (configuration not stated),0.146µM*,0.366µM*,-14.5%,0.058µM*,?,-1.0%
COc1cc([N+](=O)[O-])cc([N+](=O)[O-])c1N,i,i,.,.,.,.
SMILES,KB-3-1 tox,KB-V1 cytotox,RGS4 inhibitor,SW480 rereplic,MCF10A rerep,TSG101-PTAP inh
O=[N+]([O-])/C=C/c1ccc2c(c1)OCO2,.,.,1.5µM*,.,.,.
CCCCCN1C(=O)c2cc(OC)ccc2[C@@]2(C(=O)OCC)Cc3cc(OC)ccc3[C@@H]12,5.8µM*,23.1µM*,.,.,.,.
Cc1ccc(C=C2C(Cl)=C(Cl)C(Cl)=C2Cl)cc1,?,?,?,?,?,-1.8%
N=Cc1c(O)n(-c2ccc(C34CC5CC(CC(C5)C3)C4)cc2)c(=O)[nH]c1=O,i,i,-8.5%,3.26µM*,5.0%,0.5%
OC[C@H]1OC(O)C[C@@H](O)[C@@H]1O (some centres not stated),i,i,-14.7%,8.9%,-7.6%,-0.4%
CSC1=NC(C)(C)CC2(C)Nc3ccccc3N12 (configuration not stated),i,i,31.3%,-187.1%,-4.9%,-2.1%
O=C(O)[C@@H]1CCN1,.,.,14.2%[56.9 µM],.,.,.
CCOC(=O)[C@]12Cc3ccccc3[C@H]1N(Cc1ccccc1)C(=O)c1cc(F)c(F)cc12,23.1µM*,10.3µM*,.,.,.,.
Nc1ncnc2c1ncn2[C@@H]1O[C@H](COP(=O)(O)CP(=O)(O)O)[C@@H](O)[C@H]1O,i,14.6µM*,350.0%[56.9 µM],-8.1%,8.5%,-0.8%
COc1ccc2c(c[n+](C)c3c4cc5c(cc4ccc23)OCO5)c1OC,.,.,6.7µM*,.,.,.
COc1cc2c(c(OC)c1OC)-c1ccc(OC)c(=O)cc1C(NC(C)=O)CC2 (configuration not stated),0.0073µM*,i,4.9%,?,?,-6.5%
CCOP(=O)(OCC)c1nc(-c2ccc(F)cc2)oc1NCc1ccccc1,i,i,36.8%,-18.0%,4.11µM*,-5.5%
O=C1C(=O)c2cccc3cccc1c23,16.4µM*,?,20.3%,?,-1.1%,0.5%
